# Inconclusive results are not listed. Calls of active or inactive are those of the source. The calls were made as follows, unless noted: active = hit-call score of the fitted dose curve at least 0.9, where 1 is the maximum; inactive = score below 0.9.
# How the values were obtained:
# [1] = read-out: matrix metalloproteinase-3 (MMP3), MMP3 (gene 4314); test: LTEA_HepaRG_MMP3: Life Technologies and Expression Analysis (LTEA) Assay for matrix metalloproteinase-3 (MMP3) using HepaRG (AID 2283519); settings: mRNA level, 48 h; actives raise or lower the signal
# How it was run: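 Differentiated human HepaRG cells, plated 48 h on collagen I, were exposed in duplicate for 48 h in serum-free induction medium to eight half-log concentrations up to 100 uM in 0.5% DMSO. MMP3 mRNA was quantified by TaqMan qRT-PCR, normalised to ACTB, GAPDH and POLR2A.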
# [2] = read-out: Paternally Expressed 10 (PEG10), PEG10 (gene 23089); test: LTEA_HepaRG_PEG10: Life Technologies and Expression Analysis (LTEA) Assay for Paternally Expressed 10 (PEG10) using HepaRG (AID 2283520); settings: mRNA level, 48 h; actives raise or lower the signal
# How it was run: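 Chemicals tested on HepaRG cells for 48 h, highest concentration 100 uM. PEG10 expression assessed by qRT-PCR relative to DMSO control.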
# [3] = read-out: Nuclear factor NF-kappa-B p105 subunit (Homo sapiens) (UniProt P19838); test: LTEA_HepaRG_NFKB1: Life Technologies and Expression Analysis (LTEA) Assay for Nuclear Factor Kappa B Subunit 1 (NFKB1) using HepaRG (AID 2283521); settings: mRNA level, 48 h; actives raise or lower the signal
# How it was run: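 NFKB1 transcript was measured by TaqMan qRT-PCR on Fluidigm arrays, normalised to three housekeeping genes and fitted in both directions against 0.5% DMSO. HepaRG cells were dosed in duplicate for 48 h in serum-free induction medium, eight half-log steps from 100 uM.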
# [4] = read-out: Protein phosphatase 2A (PPP2R4), PTPA (gene 5524); test: LTEA_HepaRG_PPP2R4: Life Technologies and Expression Analysis (LTEA) Assay for Protein phosphatase 2A (PPP2R4) using HepaRG (AID 2283522); settings: mRNA level, 48 h; actives raise or lower the signal
# How it was run: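 Gene-expression endpoint in HepaRG hepatic cells: 48 h treatment across eight half-log concentrations up to 100 uM in 0.5% DMSO. PPP2R4 mRNA by qRT-PCR, normalized to three endogenous control genes.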
# [5] = read-out: Phosphatase and tensin (PTEN), PTEN (gene 5728); test: LTEA_HepaRG_PTEN: Life Technologies and Expression Analysis (LTEA) Assay for Phosphatase and tensin (PTEN) using HepaRG (AID 2283523); settings: mRNA level, 48 h; actives raise or lower the signal
# How it was run: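 Differentiated human HepaRG cells, plated 48 h then switched to serum-free induction medium, were exposed in duplicate for 48 h to eight half-log concentrations up to 100 uM in 0.5% DMSO. PTEN mRNA measured by TaqMan qRT-PCR, normalized to ACTB/GAPDH/POLR2A, bidirectional fit versus DMSO.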
# [6] = read-out: solute carrier (SLC22A1), SLC22A1 (gene 6580); test: LTEA_HepaRG_SLC22A1: Life Technologies and Expression Analysis (LTEA) Assay for solute carrier (SLC22A1) using HepaRG (AID 2283524); settings: mRNA level, 48 h; actives raise or lower the signal
# How it was run: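 Human HepaRG cells were plated 48 h, switched to serum-free induction medium, then exposed in duplicate for 48 h to 8-point half-log series from 100 uM in 0.5% DMSO. SLC22A1 mRNA measured by qRT-PCR, normalized to ACTB/GAPDH/POLR2A, fitted bidirectionally versus DMSO.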
# [7] = read-out: Pyruvate Dehydrogenase Kinase 4 (PDK4), PDK4 (gene 5166); test: LTEA_HepaRG_PDK4: Life Technologies and Expression Analysis (LTEA) Assay for Pyruvate Dehydrogenase Kinase 4 (PDK4) using HepaRG (AID 2283525); settings: mRNA level, 48 h; actives raise or lower the signal
# How it was run: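 Differentiated human HepaRG cells, pre-cultured 48 h, were exposed in duplicate for 48 h in serum-free induction medium to eight half-log concentrations up to 100 uM in 0.5% DMSO. PDK4 mRNA was quantified by qRT-PCR, normalized to ACTB, GAPDH and POLR2A, bidirectional fitting versus DMSO.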
# [8] = read-out: succinate dehydrogenase complex iron sulfur subunit B (SDHB), SDHB (gene 6390); test: LTEA_HepaRG_SDHB: Life Technologies and Expression Analysis (LTEA) Assay for succinate dehydrogenase complex iron sulfur subunit B (SDHB) using HepaRG (AID 2283528); settings: mRNA level, 48 h; actives raise or lower the signal
# How it was run: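 SDHB transcript level read by TaqMan qRT-PCR, housekeeping-normalised (ACTB, GAPDH, POLR2A), after 48 h chemical treatment of plated HepaRG cells; eight concentrations top 100 uM, half-log steps, 0.5% DMSO, duplicates; fitted both directions against DMSO.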
# [9] = read-out: Signal transducer and activator of transcription 3 (Homo sapiens) (UniProt P40763); test: LTEA_HepaRG_STAT3: Life Technologies and Expression Analysis (LTEA) Assay for Signal transducer and activator of transcription (STAT3) using HepaRG (AID 2283529); settings: mRNA level, 48 h; actives raise or lower the signal
# How it was run: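 Differentiated human HepaRG cells in serum-free induction medium were exposed in duplicate for 48 h to eight half-log concentrations up to 100 uM in 0.5% DMSO. STAT3 mRNA was quantified by TaqMan qRT-PCR, normalized to ACTB, GAPDH and POLR2A, and fitted bidirectionally against DMSO.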
# [10] = read-out: solute carrier (SLCO1B1), SLCO1B1 (gene 10599); test: LTEA_HepaRG_SLCO1B1: Life Technologies and Expression Analysis (LTEA) Assay for solute carrier (SLCO1B1) using HepaRG (AID 2283530); settings: mRNA level, 48 h; actives raise or lower the signal
# How it was run: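 Human HepaRG cultures treated for 48 h with an eight-concentration half-log series topping at 100 uM; SLCO1B1 measured by qRT-PCR and fitted bidirectionally relative to DMSO.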
# [11] = read-out: sulfotransferase 2A1 (SULT2A1), SULT2A1 (gene 6822); test: LTEA_HepaRG_SULT2A1: Life Technologies and Expression Analysis (LTEA) Assay for sulfotransferase 2A1 (SULT2A1) using HepaRG (AID 2283531); settings: mRNA level, 48 h; actives raise or lower the signal
# How it was run: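 Gene-expression endpoint in a human liver cell line: SULT2A1 mRNA change after 48 h chemical treatment, curves fitted in both directions relative to 0.5% DMSO vehicle. Concentrations spanned eight half-log steps from 100 uM.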
# [12] = read-out: Transforming Growth Factor (TGFA), TGFA (gene 7039); test: LTEA_HepaRG_TGFA: Life Technologies and Expression Analysis (LTEA) Assay for Transforming Growth Factor (TGFA) using HepaRG (AID 2283532); settings: mRNA level, 48 h; actives raise or lower the signal
# How it was run: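 Differentiated human HepaRG cells, plated 48 h then switched to serum-free induction medium, were exposed in duplicate for 48 h to 8-point half-log series from 100 uM in 0.5% DMSO. TGFA mRNA measured by qRT-PCR, normalized to ACTB/GAPDH/POLR2A, bidirectional fit versus DMSO.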
# [13] = read-out: Transforming Growth Factor (TGFB1), TGFB1 (gene 7040); test: LTEA_HepaRG_TGFB1: Life Technologies and Expression Analysis (LTEA) Assay for Transforming Growth Factor (TGFB1) Transporter using HepaRG (AID 2283533); settings: mRNA level, 48 h; actives raise or lower the signal
# How it was run: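 Eight-point concentration-response (max 100 uM, half-log) in HepaRG under serum-free induction conditions, 48 h. TGFB1 mRNA by qRT-PCR, housekeeping-normalized.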
# TIMP1, TIMP1 (gene 7076) = test: LTEA_HepaRG_TIMP1: Life Technologies and Expression Analysis (LTEA) Assay for TIMP1 using HepaRG (AID 2283534); settings: mRNA level, 48 h; actives raise or lower the signal;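 also: TaqMan qRT-PCR signal normalized to ACTB GAPDH and POLR2A housekeeping genes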
# How it was run: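 TIMP1 induction or repression in HepaRG cells after 48 h chemical exposure (eight concentrations, highest 100 uM), assessed by normalized qRT-PCR with bidirectional fitting to DMSO controls.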
# [14] = read-out: Tumor necrosis factor receptor 1 (TNFRSF1A), TNFRSF1A (gene 7132); test: LTEA_HepaRG_TNFRSF1A: Life Technologies and Expression Analysis (LTEA) Assay for Tumor necrosis factor receptor 1 (TNFRSF1A) using HepaRG (AID 2283535); settings: mRNA level, 48 h; actives raise or lower the signal
# How it was run: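 Assay uses 48 h chemical treatment of differentiated HepaRG monolayers, tested in duplicate at eight concentrations from 100 uM downward in 0.5% DMSO. mRNA is normalized to ACTB, GAPDH and POLR2A, with induction or suppression fitted relative to vehicle.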
# [15] = read-out: Thyroid Hormone Responsive (THRSP), THRSP (gene 7069); test: LTEA_HepaRG_THRSP: Life Technologies and Expression Analysis (LTEA) Assay for Thyroid Hormone Responsive (THRSP) using HepaRG (AID 2283536); settings: mRNA level, 48 h; actives raise or lower the signal
# How it was run: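 Differentiated human HepaRG cells were exposed in duplicate for 48 h in serum-free induction medium to eight concentrations (top 100 uM, half-log steps, 0.5% DMSO). Expression was quantified by TaqMan qRT-PCR, normalized to ACTB, GAPDH and POLR2A, with bidirectional fitting against DMSO.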
# [16] = read-out: UDP glucuronosyltransferase (UGT1A6), UGT1A6 (gene 54578); test: LTEA_HepaRG_UGT1A6: Life Technologies and Expression Analysis (LTEA) Assay for UDP glucuronosyltransferase (UGT1A6) using HepaRG (AID 2283539); settings: mRNA level, 48 h; actives raise or lower the signal
# How it was run: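 Measures mRNA change in HepaRG hepatic cells exposed 48 h to chemicals (eight-point, maximum 100 uM, 0.5% DMSO vehicle) in serum-free induction medium. Expression normalized to endogenous controls; DMSO served as negative control and baseline.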
# [17] = read-out: X-box binding protein 1 (XBP1), XBP1 (gene 7494); test: LTEA_HepaRG_XBP1: Life Technologies and Expression Analysis (LTEA) Assay for X-box binding protein 1 (XBP1) using HepaRG (AID 2283540); settings: mRNA level, 48 h; actives raise or lower the signal
# How it was run: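 Eight concentrations (half-log, highest 100 uM, 0.5% DMSO) tested in duplicate on HepaRG cells over 48 h in serum-free induction medium; qRT-PCR of XBP1 normalised to ACTB, GAPDH, POLR2A.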
# [18] = LTEA_HepaRG_LDH_cytotoxicity: Cytotoxicity Assessment in the Life Technologies and Expression Analysis (LTEA) Assay (AID 2283563; active = hit-call score of the fitted dose curve at least 0.9, where 1 is the maximum;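 as to AC50: LDH activity released into spent culture medium as a marker of cell death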)
# How it was run: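 Spent-medium LDH after 48 h chemical exposure of HepaRG cells in serum-free induction medium; eight concentrations, half-log dilutions from 100 uM, duplicate wells, fitted upward relative to 0.5% DMSO.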
# [19] = ATG_XTT_Cytotoxicity: Cytotoxicity Assessment in the Attagene TRANS-FACTORIAL HepG2 Assay (AID 2283584; active = hit-call score of the fitted dose curve at least 0.9, where 1 is the maximum)
# How it was run: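 24 h chemical exposure of reporter-transfected HepG2; XTT signal loss vs DMSO indicates cytotoxicity.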
# Sequence of Signal transducer and activator of transcription 3 (Homo sapiens) (P40763 whole entry, looked up): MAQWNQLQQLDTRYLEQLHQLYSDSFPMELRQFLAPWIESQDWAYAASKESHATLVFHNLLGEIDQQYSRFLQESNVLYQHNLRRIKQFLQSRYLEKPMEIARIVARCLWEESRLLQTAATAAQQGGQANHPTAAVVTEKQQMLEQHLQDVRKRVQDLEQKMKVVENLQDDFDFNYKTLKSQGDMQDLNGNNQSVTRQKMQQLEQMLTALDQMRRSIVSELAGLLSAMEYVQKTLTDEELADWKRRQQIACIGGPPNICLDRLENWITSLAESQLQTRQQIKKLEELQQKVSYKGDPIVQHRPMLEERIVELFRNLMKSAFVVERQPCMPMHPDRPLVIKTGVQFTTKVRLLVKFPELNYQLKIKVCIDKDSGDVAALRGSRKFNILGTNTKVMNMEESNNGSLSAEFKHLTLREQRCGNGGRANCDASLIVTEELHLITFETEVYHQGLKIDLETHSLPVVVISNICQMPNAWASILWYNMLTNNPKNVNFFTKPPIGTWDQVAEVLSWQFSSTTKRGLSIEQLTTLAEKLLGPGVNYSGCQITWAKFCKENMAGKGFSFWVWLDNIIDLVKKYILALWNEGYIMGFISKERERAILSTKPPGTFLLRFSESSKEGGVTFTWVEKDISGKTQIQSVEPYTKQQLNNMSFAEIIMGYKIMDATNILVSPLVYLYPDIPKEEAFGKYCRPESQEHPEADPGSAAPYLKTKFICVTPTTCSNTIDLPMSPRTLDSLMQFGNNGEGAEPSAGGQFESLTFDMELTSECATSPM
# Sequence of Nuclear factor NF-kappa-B p105 subunit (Homo sapiens) (P19838 whole entry, looked up): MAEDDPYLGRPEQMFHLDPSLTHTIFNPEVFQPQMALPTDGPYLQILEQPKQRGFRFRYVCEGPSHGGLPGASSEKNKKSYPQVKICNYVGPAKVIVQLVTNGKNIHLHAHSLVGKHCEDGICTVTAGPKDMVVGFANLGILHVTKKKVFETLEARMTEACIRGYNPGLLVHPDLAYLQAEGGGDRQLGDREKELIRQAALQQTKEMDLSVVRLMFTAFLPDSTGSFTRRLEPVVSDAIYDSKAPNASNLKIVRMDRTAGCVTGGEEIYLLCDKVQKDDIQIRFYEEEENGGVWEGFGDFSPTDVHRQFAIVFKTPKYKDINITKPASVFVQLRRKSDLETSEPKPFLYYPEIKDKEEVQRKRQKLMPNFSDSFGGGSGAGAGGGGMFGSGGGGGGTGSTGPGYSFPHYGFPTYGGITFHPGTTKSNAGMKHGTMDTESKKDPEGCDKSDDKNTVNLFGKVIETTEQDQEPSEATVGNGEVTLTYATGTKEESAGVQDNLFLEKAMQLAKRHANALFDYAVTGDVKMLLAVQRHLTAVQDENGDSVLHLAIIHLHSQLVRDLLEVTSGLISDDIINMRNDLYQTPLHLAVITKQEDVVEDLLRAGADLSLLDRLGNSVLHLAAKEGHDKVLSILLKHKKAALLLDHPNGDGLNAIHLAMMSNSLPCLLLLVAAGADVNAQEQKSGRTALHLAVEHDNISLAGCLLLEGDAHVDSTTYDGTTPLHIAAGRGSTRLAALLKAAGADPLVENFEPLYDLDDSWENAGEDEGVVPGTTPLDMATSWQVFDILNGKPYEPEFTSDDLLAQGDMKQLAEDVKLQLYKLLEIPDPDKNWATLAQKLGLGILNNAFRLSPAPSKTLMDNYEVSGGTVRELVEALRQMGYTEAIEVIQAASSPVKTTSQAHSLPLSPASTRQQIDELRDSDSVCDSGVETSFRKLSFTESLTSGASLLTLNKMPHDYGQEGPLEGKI
smiles,measurement,setting,value
CC(C)(c1ccccc1)c1ccc(O)c(C(C)(C)c2ccccc2)c1,outcome,[1],inactive
same,outcome,[2],inactive
same,outcome,[3],inactive
same,outcome,[4],inactive
same,outcome,[5],inactive
same,AC50,[6],65.4 µM (active)
same,outcome,[7],inactive
same,outcome,[8],inactive
same,outcome,[9],inactive
same,AC50,[10],74.4 µM (active)
same,AC50,[11],86.3 µM (active)
same,outcome,[12],inactive
same,outcome,[13],inactive
same,outcome,"TIMP1, TIMP1 (gene 7076)",inactive
same,outcome,[14],inactive
same,AC50,[15],12.7 µM (active)
same,outcome,[16],inactive
same,outcome,[17],inactive
same,AC50,[18],72.2 µM (active)
ClCC(Cl)CCl,outcome,[1],inactive
same,outcome,[2],inactive
same,outcome,[4],inactive
same,outcome,[5],inactive
same,outcome,[6],inactive
same,outcome,[7],inactive
same,outcome,[8],inactive
same,outcome,[9],inactive
same,outcome,[10],inactive
same,outcome,[11],inactive
same,outcome,[12],inactive
same,outcome,[13],inactive
same,outcome,"TIMP1, TIMP1 (gene 7076)",inactive
same,outcome,[14],inactive
same,outcome,[15],inactive
same,outcome,[16],inactive
same,outcome,[17],inactive
same,outcome,[18],inactive
same,outcome,[19],inactive
O=c1[nH]c(=O)[nH]c(=O)[nH]1,outcome,[1],inactive
same,outcome,[2],inactive
same,outcome,[3],inactive
same,outcome,[4],inactive
same,outcome,[5],inactive
same,outcome,[6],inactive
same,outcome,[7],inactive
same,outcome,[8],inactive
same,outcome,[9],inactive
same,outcome,[10],inactive
same,outcome,[11],inactive
same,outcome,[12],inactive
same,outcome,[13],inactive
same,outcome,"TIMP1, TIMP1 (gene 7076)",inactive
same,outcome,[14],inactive
same,outcome,[15],inactive
same,outcome,[16],inactive
same,outcome,[17],inactive
same,outcome,[18],inactive
same,outcome,[19],inactive
Cc1ccccc1N,outcome,[1],inactive
same,outcome,[2],inactive
same,outcome,[3],inactive
same,outcome,[4],inactive
same,outcome,[5],inactive
same,outcome,[6],inactive
same,outcome,[7],inactive
same,outcome,[8],inactive
same,outcome,[9],inactive
same,outcome,[10],inactive
same,outcome,[11],inactive
same,outcome,[12],inactive
same,outcome,[13],inactive
same,outcome,"TIMP1, TIMP1 (gene 7076)",inactive
same,outcome,[14],inactive
same,outcome,[15],inactive
same,outcome,[16],inactive
same,outcome,[17],inactive
same,outcome,[18],inactive
same,outcome,[19],inactive

# — PubChem BioAssay (EPA / NIEHS)
